Rows were chosen to be rich in hits. Some 12% of all compounds tested hit in one or more screens of this group.
BAZ2B inh = blocks human BAZ2B. Q9UIF8. Potency, µM (titrated, usually from 114 µM), for inactives: at the top dose activity change, negative = inhibition, actives largely listed as inhibitors. AID 504333. AlphaScreen BAZ2B-H3K14Ac peptide displacement. 360,000 compounds, 4.4% hits; note: % is set by controls: 0 for no effect and ±100 for the full control effect; nearly all actives have a fitted effect of over 60% in size
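BAZ2B (50 nM) with biotin-H3(5-23)K14Ac peptide (50 nM) in PBS pH 7.4, 0.01% Tween-20, preformed 30 min, then compound 30 min at room temperature; top concentration 110uM. AlphaScreen streptavidin donor/nickel chelate acceptor beads (10 ug/mL final), 20 min dark, signal read.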
HP1b chromo inh = inhibitors of HP1-beta chromodomain binding to methylated histone tails. 390,000 compounds, 0.56% hits. AlphaScreen HP1-beta / biotin-H3K9me3 peptide binding. AID 540317. Potency, µM (series often up to 114 µM), without a hit: at the top dose activity change, negative = inhibition, most hits filed as inhibitors; note: nearly all actives have a fitted effect of over 70% in size
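HP1-beta protein (50 nM final) preincubated 30 min at room temperature with biotinylated H3(1-18)K9me3 peptide (50 nM) in PBS pH 7.4, 0.01% Tween-20, then compound added for 30 min. AlphaScreen streptavidin donor/nickel chelate acceptor beads (10 ug/mL final), 30 min dark, luminescence read.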
G9a inh = blocks human histone lysine methyltransferase G9a | Q96KQ7 | G9a H3K9 monomethylation, AlphaScreen, 2 h | Potency, µM (series often up to 102 µM), without a hit: at the top dose activity, negative = inhibition, usual class: inhibitors | 350,000 compounds, 8.8% hits; note: % is set by controls: 0 for no effect and ±100 for the full control effect; nearly all actives have a fitted effect of over 75% in size
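Readings reflect AlphaScreen signal from monomethyl-H3K9 antibody detection. HMT at 20 nM; substrate b-H3K9 500 nM; cofactor SAM 20 uM; 2 h RT reaction; compounds tested as titrations in qHTS with 15 min preincubation.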
Sfp PPTase inh = Sfp phosphopantetheinyl transferase inhibition; Q9F4F7; Biochemical Sfp PPTase activity, qHTS; Potency, µM, without a hit: largest response in the series, negative = inhibition, most hits filed as inhibitors; 310,000 compounds, 3.5% hits; AID 1490;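 note: the enzyme is Sfp with the accession as filed and its product quenches rhodamine fluorescence; 0% = enzyme reaction without inhibitor and -100% = no enzyme wells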
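Compounds were incubated with enzyme (final 15 nM) for 15 min at room temperature before substrate addition started the reaction. Fluorescence at 525 nm excitation, 598 nm emission was recorded immediately and after 30 minutes.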
JMJD2A Tudor inh = blocks the human JMJD2A Tudor domain | 390,000 compounds, 4.4% hits | Potency, µM (series often up to 114 µM), for the others: at the top dose activity change, negative = inhibition, hits mostly inhibitors | AlphaScreen JMJD2A-Tudor / H3K4me3 peptide binding; note: % is set by controls: 0 for no effect and ±100 for the full control effect; nearly all actives have a fitted effect of over 50% in size
L3MBTL1 inh = blocks human L3MBTL1. Q9Y468. AlphaScreen L3MBTL1–H3K9me1 peptide binding. Potency, µM (top dose mostly 57.1 µM), inactives show at the highest dose activity, negative = inhibition, hits mostly inhibitors. 230,000 compounds, 0.66% hits. AID 485360; note: % is set by controls: 0 for no effect and ±100 for the full control effect; nearly all actives have a fitted effect of over 60% in size
Target sequence (Q9Y468 whole entry, looked up): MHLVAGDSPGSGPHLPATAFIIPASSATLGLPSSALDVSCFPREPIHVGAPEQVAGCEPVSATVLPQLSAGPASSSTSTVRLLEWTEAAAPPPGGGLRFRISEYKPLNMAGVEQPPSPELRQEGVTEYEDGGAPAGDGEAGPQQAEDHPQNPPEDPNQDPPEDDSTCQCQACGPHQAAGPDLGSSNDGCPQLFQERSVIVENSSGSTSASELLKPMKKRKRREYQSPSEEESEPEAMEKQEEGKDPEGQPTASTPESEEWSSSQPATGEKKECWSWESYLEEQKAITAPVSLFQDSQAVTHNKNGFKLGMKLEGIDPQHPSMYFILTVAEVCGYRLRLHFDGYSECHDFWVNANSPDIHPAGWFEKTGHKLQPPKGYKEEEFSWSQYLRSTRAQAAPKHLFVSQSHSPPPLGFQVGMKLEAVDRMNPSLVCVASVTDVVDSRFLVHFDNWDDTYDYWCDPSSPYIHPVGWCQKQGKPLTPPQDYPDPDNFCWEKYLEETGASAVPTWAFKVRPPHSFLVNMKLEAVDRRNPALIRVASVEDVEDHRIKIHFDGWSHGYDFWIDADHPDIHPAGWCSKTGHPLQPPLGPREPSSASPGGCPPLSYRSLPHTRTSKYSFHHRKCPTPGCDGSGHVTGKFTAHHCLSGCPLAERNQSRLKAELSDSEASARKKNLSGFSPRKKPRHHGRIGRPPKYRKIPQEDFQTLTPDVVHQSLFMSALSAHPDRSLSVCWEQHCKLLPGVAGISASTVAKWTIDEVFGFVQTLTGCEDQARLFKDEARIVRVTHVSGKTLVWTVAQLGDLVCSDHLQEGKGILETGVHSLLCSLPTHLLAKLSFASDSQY
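AlphaScreen assay: L3MBTL1 (50 nM final) was preincubated 30 min at room temperature with biotinylated H3(1-15)K9me1 peptide (75 nM final), then 30 min with library compounds; streptavidin donor and nickel chelate acceptor beads (10 ug/mL final) added, 30 min dark.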
Starred values were filed as active, the others as inactive; ? = inconclusive; . = no result given; ! = a repeat was not active; [ ] = another dose, or the depositor's remark. Calls come from the whole dose curve; as a rule, active = well fitted curve in the direction sought with a large enough effect; inconclusive = small, poorly fitted or top-dose-only effect, or another doubt; inactive = no such curve, though single readings can be large; an effect the other way counts as inactive or inconclusive. Potency is the fitted concentration of half-maximal effect.

SMILES	BAZ2B inh	HP1b chromo inh	G9a inh	Sfp PPTase inh	JMJD2A Tudor inh	L3MBTL1 inh
Fc1ccc(CSc2nc3ncccc3[nH]2)cc1	-4%	-12%	50µM*	-20%	-4%	-3%
Oc1ccc(Nc2nc(NCC3CCCO3)c3ccccc3n2)cc1 (stereo not drawn)	?	-21%	50µM*	-14%	?	-11%
COc1ccc(Cn2c(SCc3cc(C)ccc3C)nc3cc(OC)c(OC)cc3c2=N)cc1	?	-19%	?	3.2µM*	?	-7%
CNCCCC12CCC(c3ccccc31)c1ccccc12	-1%	38%	71µM*!	89µM*!	-28%	-8%
S=C(NCC1CCCO1)N1CCN(Cc2ccccc2)CC1 (stereo not drawn)	20µM*	20µM*	16µM*	?	0.89µM*	-5%
c1ccc(OCCCN2CCCC2)cc1	79µM*	-45%	3.2µM*	11%	2.8µM*	.
Cc1cc(C)nc(Nc2ccc(N3CCCC3)cc2)n1	28µM*	?	?	79µM*	35µM*	.
Cc1ccc(C)c(S(=O)(=O)Nc2ccc(O)c(C(=O)O)c2)c1	.	?	?	13%	-31%[57.1 µM]	-2%
Cc1cc(-c2ccc(S(=O)(=O)N3CCN(c4ccc(Cl)cc4)CC3)s2)on1	2%	29%	2%[59 µM]	.	1%	.
Cc1ccc2nc(N(CCCN(C)C)C(=O)c3ccc(S(=O)(=O)N4CCOCC4)cc3)sc2c1	-11%	12%	-2%	11%	-14%	.
Cc1sc2nc(SCC(=O)Nc3cccc(C(=O)O)c3)[nH]c(=O)c2c1C	-6%	-14%	25µM*	.	-23%	-9%
Cc1onc(-c2ccccc2)c1-c1n[nH]c(=S)n1-c1ccccc1Cl	-26%	22%	23%[0.501 µM]	13%	-28%	-2%
CNC(=O)c1cnn2c(C)cc(C)nc12	.	.	.	.	-21%	.
O=C1CCSC2(C(=O)N(Cc3ccc(F)cc3)c3ccccc32)N1c1cccc(F)c1 (stereo not drawn)	-1%[57.1 µM]	11%	-33%[59 µM]	.	-19%	.
N#Cc1cc(-c2ccccc2)oc1/N=C/c1ccccc1O	7%	-32%	?	-7%	79µM*	?
NCCSC1CC(=O)N(c2ccc(Cl)c(Cl)c2)C1=O (stereo not drawn)	?	58%	35µM*	-14%	-10%	0%
Cc1ccc(NC(=O)c2cccs2)cc1	-1%	17%	-6%[12.7 µM]	12%	0%	.
Cc1cccc(N=C2NN=C(c3ccccc3F)CS2)c1C	-28%	24%	?	1%	-13%	.
Cn1nc(-c2ccncc2)nc2c(=O)n(C)c(=O)nc1-2	.	29%[57 µM]	.	.	2%[57.1 µM]	.
CCCn1c(=N)n(CC(O)c2ccco2)c2ccccc21 (stereo not drawn)	-1%	10%	-6%[59 µM]	8%	-16%	4%
Cc1nnc(C)c2c(C)n(C(C)c3ccccc3)c(C)c12 (stereo not drawn)	-20%	-8%	3%[59 µM]	?	?	-20%
Cc1ccc(NC(=O)CN2C(=O)C(c3ccc(F)cc3)=NC2(C)C)c(C)c1	-4%	51%	12%[59 µM]	.	1%	.
O=[N+]([O-])c1ccc(Sc2ccc(Cl)c(Cl)c2)nc1	22µM*	-23%	?	-3%	?	-4%
Cc1cc2c(cc1C)N(C(=O)CSC1=NCCS1)C(C)(C)c1ssc(=S)c1-2	8.9µM*	?	5µM*	7%	6.3µM*	?
CN(C)c1ccc(C=c2c3ccccc3n3c2cc(-c2ccccc2)[n+]3C)cc1	.	50µM*	.	.	32µM*	.
SMILES	BAZ2B inh	HP1b chromo inh	G9a inh	Sfp PPTase inh	JMJD2A Tudor inh	L3MBTL1 inh
COC(=O)C(=C/C=C/c1ccco1)C(=O)OC	-24%	38%	45µM*	-1%	-9%	-7%
COc1ccc(Cl)cc1NC(=O)CN(C)C(=O)c1ccc(N2CCCCC2)c([N+](=O)[O-])c1	?	?	7.9µM*	.	?	-15%
Cc1sc2nc(-c3ccccn3)[nH]c(=O)c2c1-c1ccccc1	-3%	18%	10µM*	18µM*	-14%	-32%
COc1ccccc1C1C2=C(N=c3s/c(=C/c4cccc(OCC(=O)O)c4)c(=O)n31)c1ccccc1CC2 (stereo not drawn)	50µM*	?	14µM*	79µM*	35µM*	-27%
S=c1nc(-c2ccccc2Br)[nH][nH]1	12%	?	0.79µM*	-12%	0.79µM*	-16%
COc1ccc(-n2c(=O)cnc3cnc(Oc4ccccc4)nc32)cc1	.	.	4%[12.7 µM]	16%	.	.
Cn1cnnc1SCC(=O)Nc1cc(C(=O)O)cc(C(=O)O)c1	0%	35%	-2%[59 µM]	.	-17%	.
N#CCCn1c(=O)c(-c2ccc(Cl)cc2)nc2cnc(Nc3ccccc3)nc21	.	.	8%[0.501 µM]	17%	.	.
CN(CCOc1ccc(Cl)c(Cl)c1)Cc1ccccc1	?	-23%	.	1%	20µM*	11%
O=C(O)CC(CC(=O)Nc1nncs1)c1ccccc1 (stereo not drawn)	-7%	13%	-3%[12.7 µM]	21%	-8%	.
COc1cc(C(=O)Nc2ccncc2)cc(OC)c1OC	6%	30%	-12%	8%	-4%	-4%
Cc1ccc(SCCCCN2CCOCC2)cc1	-5%	26%	-27%	-1%	-19%	2%
CCOc1cc(C2C3=C(CC(C)(C)CC3=O)OC3=C2C(=O)CC(C)(C)C3)cc([N+](=O)[O-])c1O	?	17%	?	19%	-5%	-20%
CN1CCN(c2ncc3nc(-c4cccs4)c(=O)n(C[C@H]4CCCO4)c3n2)CC1	.	.	0%[12.7 µM]	3%	.	.
CCN(CC)C(=O)COc1ccc(/C(C)=N/Nc2ncc(Cl)cc2Cl)cc1	-7%	20%	.	79µM*	-22%	-17%
COc1ccccc1NC(=O)Cn1c(=O)n(-c2cccc(Cl)c2)c(=O)c2c1c1cc(C)ccc1n2C	0%	26%	-26%[59 µM]	.	-4%	.
O=C(OCC(O)CO)c1ccccc1Nc1ccnc2cc(Cl)ccc12 (stereo not drawn)	5%	24%	3%[12.7 µM]	-12%	4%	-1%
CCOC(=O)C1=C(N)OC2=C(C(=O)CC(C)(C)C2)C1c1ccccc1OC (stereo not drawn)	-15%	37%	.	11%	-10%	5%
Fc1ccc(-n2[nH]nnc2=S)cc1N1CCCC1	?	?	?	79µM*	79µM*	-14%
CN1CCN(C(=O)c2ccc3c(c2)N(Cc2ccccc2)CCS3)CC1	-36%	15%	.	-5%	-20%	-5%
CCCC[C@]12Cc3c(ccc4ccccc34)C(O1)C1=C(O2)C(=O)c2ccccc2C1=O	?	.	-27%[2.33 µM]	10%	.	.
Cc1ccc(S(=O)(=O)N2CN(CC3CCCO3)c3nc4ccccc4nc32)cc1 (stereo not drawn)	-28%	39%	28µM*	-1%	-25%	.
Cc1ccc(OCC(=O)Nc2ccc(S(=O)(=O)Nc3ccccn3)cc2)cc1C	-4%	26%	50µM*	-5%	-9%	22%

Bioassay records from PubChem.
